In ChEMBL document CHEMBL4513216, “Probing the Open Global Health Chemical Diversity Library for Multistage-Active Starting Points for Next-Generation Antimalarials” (ACS Infect Dis, 2020):
The whole screen tested about 69,000 compounds, of which about 8,600 (12%) showed an effect of 50% or more. For the sample, strong results were picked, then their nearest neighbours and some compounds at random.

tested on: Plasmodium berghei; assay: Screen against P. berghei liver stage (PbLuc), transformed with Luciferase, at 10uM; type: functional, HepG2; settings: tested at 10 uM

Structure (SMILES) | INHIBITION [%]
O=C(N1CCOCC1)[C@@]12CCO[C@@H]1CCN(CCN1CCCCC1)C2 | -22.9
COCCN(CCOC)S(=O)(=O)N(C)Cc1ccncc1 | 56
COC(=O)c1cccc(S(=O)(=O)NC(=O)COC2CCCC2)c1 | 15.5
Cc1csc(CCNC(=O)Nc2cc(C(F)(F)F)c[nH]c2=O)n1 | 22
CCc1csc(C2CCCN(C(=O)c3ccco3)C2)n1 (configuration not stated) | 19.6
COC(=O)[C@H]1C[C@@H](O)CCN1S(=O)(=O)c1cc(Cl)ccc1OC | -16.9
CC(C)(C)c1cnc(CN2CCC(CN3CCOCC3)CC2)o1 | 66.3
CC(C)N(C)C(=O)CN1C(=O)OC[C@@H]1c1ccccc1 | 58.2
Cc1cnn(CC2CCCN2C(=O)CCc2ccc3c(c2)OCO3)c1 (configuration not stated) | 9.64
CN1CC2(CCN(Cc3cccnc3)CC2)c2cc(F)ccc21 | -29.8
COCc1ccc(CN[C@H]2C[C@@H](Cc3cc(CCO)on3)C2(C)C)o1 | 30.5
CC(=O)NC1CCCN(Cc2ccc(-n3ccnc3)cc2)C1 (configuration not stated) | 65.6
Cc1nn(C)c(C)c1-c1cc(-c2cc(CC(=O)O)cs2)nc(N)c1C#N | 45.8
CC(C)(C)NC(=O)N1CCC(Oc2ccc(C(F)(F)F)cn2)CC1 | 86.3
Cc1cc(C(=O)NC2CCc3c(ccc(=O)n3CC3CC3)C2)no1 (configuration not stated) | 36.5
Cc1ccc(C(=O)NCCCNS(C)(=O)=O)cc1-n1cccc1 | 51.3
O=C(Cc1cccnc1)NCCSc1ccccc1F | -11.6
Cc1noc(C)c1C(=O)N1CCC(c2cc3cnccc3[nH]2)CC1 | 13.335
Cn1cccc1C(=O)N1C[C@@H]2CCN(c3cccnc3)C[C@@H]2C1 | 36.9
COc1cc(C(=O)N2CCCS2(=O)=O)ccc1OC(C)C | 66.7
Cc1cnn(CC2CCCN2Cc2noc(C(C)(C)C)n2)c1 (configuration not stated) | -9.37
CC(C)N(Cc1ccccc1)C(=O)c1cc(C2CCCN2C)ccn1 (configuration not stated) | -18.9
COc1cc(CN2CCCC[C@]3(C)NC(=O)CC[C@H]23)ccc1F | 23.9
NC(=O)CN1CCCC(Cc2ccc(N3CCOCC3)nn2)C1 (configuration not stated) | 15.9

Structure (SMILES) | INHIBITION [%]
CC(C)(C)c1ccc(OCc2nc3c(c(=O)[nH]2)CCNC3)cc1 | -13.3
CCc1cc(N2CCC(NCCc3ccccc3F)CC2)nc(C)n1 | 11
COc1c(C)cnc(CN2CCCC2Cn2nc(C)nc2C)c1C (configuration not stated) | 27.6
CCNC(c1ccc(Br)cc1)c1cccnc1 (configuration not stated) | 3.15
COC1CCN(C(=O)COC(C)=O)CC(=O)N(C)c2ccccc21 (configuration not stated) | 32.1
CCCc1cncnc1N1CCC(NCCc2ccc(O)cc2)CC1 | 49.9
O=C1C(NS(=O)(=O)c2cccc(F)c2)CCN1Cc1ccccc1 (configuration not stated) | -5.25
COCC(C)N(C)C(=O)CCc1c(C)nc2c(C#N)cnn2c1C (configuration not stated) | 63.8
O=C(CCNc1ncccn1)Nc1cc(C(F)(F)F)c[nH]c1=O | -1.7
CCn1ncc(-c2cc(C(F)(F)F)nc(N3CCC(N)CC3)n2)c1C | -1.84
CCN(Cc1cccc2c1OCO2)C(=O)Nc1cn[nH]c1 | -16
CNC(=O)C1(c2cnccn2)CCCN1C(=O)c1ccccn1 (configuration not stated) | 42.4
CCc1nnc(CN(C)c2nccc(CCC(F)(F)F)n2)o1 | 59.3
CC(C)OCc1nn(C)c2c1CCN(Cc1ccco1)C2 | -16.9
CC(C)OCCCN(Cc1ccncc1)Cc1cccc(F)c1F | -12.9
CCOc1ccc(S(=O)(=O)N(CCOC)Cc2ccoc2)cc1F | -17.7
COc1cc(N2CCC3(CCN(Cc4cccnc4)C3=O)C2)ncn1 (configuration not stated) | 91
Cn1cc(-c2nnn3c2COC(CNCC2CCOCC2)C3)cn1 (configuration not stated) | 5.67
O=C(CN1CCN(c2ccc3nncn3n2)CC1)NC1CCCCC1 | -4.16
CC(NC1(CNC(=O)CC2CCCC2)CCOCC1)c1ccccc1 (configuration not stated) | 82.1
CN(C)CCN1CCC2(CC1)CN(Cc1cccnc1)C(=O)CO2 | 41.2
CN1CCN(C(=O)c2cn(-c3ccc(C(F)(F)F)cn3)nn2)CC1 | 59.1
CN1CCN(Cc2cccnc2)C2(CCN(Cc3ccccn3)C2)C1=O (configuration not stated) | -16
Cc1ccsc1C(=O)Nc1cnn(CC(=O)NC2CCCC2)c1 | -4.63

Structure (SMILES) | INHIBITION [%]
COc1cc(CN(C)C(=O)NC2CC2)ccc1SC | 14.3
Cc1ccc2c(c1)CN(C(=O)c1ccncc1)C(CN(C)C)CO2 (configuration not stated) | -23.8
COc1ccc2c(c1)C1(CCN(Cc3ccccn3)CC1)N(C)CC2 | -73.3
CC(C)c1nnc(NC(=O)CSCc2cc(=O)n3ccccc3n2)s1 | 38.9
CCC(=O)N1CCCC1c1n[nH]cc1-c1ccccc1F (configuration not stated) | -6.73
CCN(Cc1ccoc1)C(=O)NC1CCN(CC2CC2)C1 (configuration not stated) | 19.3
CCCN(CCC)C(=O)c1sc(C)nc1C | -3.14
N#Cc1nccnc1N1CCC(OCCCc2ccccc2)C1 (configuration not stated) | 72.3
CCCn1cc(NC(=O)c2ccc(S(C)(=O)=O)cc2)ccc1=O | -5.65
CNc1cnc(CC2COCCN(Cc3cccc(C)n3)C2)cn1 (configuration not stated) | 3.48
O=C(CC1CC1)N1CCN(Cc2ccncc2)c2ncccc2C1 | -45.8
Cc1noc(C)c1CN(C)CC(c1cccs1)N1CCOCC1 (configuration not stated) | -54.6
CCC(CNC(=O)Cc1c(C)noc1C)N1CCCC1 (configuration not stated) | 57.3
CCCSCC(=O)N1C[C@H]2CC[C@@H](C1)N(Cc1ccccn1)C2=O | 35.9
NC(=O)NC1CCN(Cc2ccccc2OCC(F)(F)F)CC1 | 6.7
O=C(NCCN1CCCC1)c1cc2c(s1)CCN2c1ncccn1 | 61.1
O=C(CN1CCOC1=O)N(Cc1ccccc1)Cc1nccs1 | 22.1
COc1cc2cc3c(nc2cc1OC)OCCN(Cc1cccs1)C3 | -3.94
Cc1cccc(CN2CCN(C(=O)c3cc(C4CC4)[nH]n3)CC2)c1 | -24.2
COc1cc(CN(C)C(=O)NCC(=O)NC(C)C)ccc1SC | 14.3
CC1(C)Cc2ccccc2-c2nc(NCCO)[nH]c(=O)c21 | -4.74
CCC(C(=O)NCC1=CCN(C)CC1)c1ccccc1 (configuration not stated) | 8.7
Cc1cc(C(=O)N2CCCN(Cc3cnn(C(C)C)c3)CC2)no1 | 39.3
Cn1ccc(C(=O)NC2CCC23CCN(C(=O)N2CCCC2)CC3)c1 (configuration not stated) | 20.5

Structure (SMILES) | INHIBITION [%]
Cc1ncsc1CN1C[C@@H](OCC(=O)N(C)C)[C@H]2OCCC[C@H]21 | -31.3
Cc1nc(C)c2c(n1)CCN(C(=O)C1(C#N)CC1)CC2 | 23.1
Cn1nccc1CN1CCCC(COc2ccccc2F)C1 (configuration not stated) | 17.4
CCn1cnnc1C1CCN(C(=O)c2cccc(-n3cccc3)c2)CC1 | 20
CC(Cn1ccnc1)NC(=O)N(C)Cc1ccco1 (configuration not stated) | 81
COc1ccc2c(c1)OCC(C(=O)NCc1ncc3c(n1)CCC3)C2 (configuration not stated) | -9.39
CC(C)N1CCn2c(COCC3CCOCC3)cnc2C1C (configuration not stated) | 39.4
COC(=O)CCn1ccc(=O)c2cc(F)ccc21 | 6.34
CCc1ccc(CN2C[C@@H]3OCCN(c4ccnc(N(C)C)n4)[C@@H]3C2)o1 | 85.1
CC(C)c1cc(C(=O)N2CCOCC2CC(=O)c2ccco2)nn1C (configuration not stated) | -4.35
Cn1c2c(c(=O)c3ccccc31)CCC(C)(C)O2 | -27.3
C[C@]1(O)CN(CC(=O)N2CCCC2)CC[C@@H]1Oc1cccc(F)c1 | 41.2
COCCN1CCC(Nc2c(F)cc(C#N)cc2F)CC1 | -3.58
CC(=O)N(C)CC(=O)Nc1cnc(-n2ccnc2C)nc1 | 95.9
c1cc(-c2nnn3c2COC(CNCC2CCOCC2)C3)ccn1 (configuration not stated) | 28.2
CC(C)(C)c1oc(C(N)=O)cc1CN1CCCCC1CN1CCOCC1 (configuration not stated) | 48.5
CC(C)N1CCC(C(=O)NC[C@H]2CCc3ccccc3O2)CC1 | 61.5
CCOc1ncccc1NC(=O)c1ccc(C)s1 | 23.2
Cc1cc(CN2CCCC2c2noc(C3CC3)n2)c2ccccc2n1 (configuration not stated) | 64.5
Cc1oncc1C(=O)N1CC[C@@H]2[C@@H]1CC(=O)N2Cc1cccnc1 | 8.66
CCc1ccc(CNC(=O)NC(C)CN2CCOCC2)s1 (configuration not stated) | -3.95
O=c1ccc2c([nH]1)CCC(NS(=O)(=O)C1CC1)C2 (configuration not stated) | 32.5
Cc1noc(C)c1CN(C)C(=O)NC1CCC(O)CC1 (configuration not stated) | 40.15
O=C(NC1CC1)[C@H]1CC[C@@H]2[C@@H](CCN2c2ncc(F)cn2)O1 | 50.1

Structure (SMILES) | INHIBITION [%]
CC(C)C(=O)N(C)Cc1nc(N2CCCC2)ncc1-c1ccncc1 | 11.235
COc1cc(C)cc(C(C(=O)O)N(C)CCN2CCCC2)c1OC (configuration not stated) | 28
COc1ccc(-n2cc(CNC(=O)c3cscn3)nn2)cc1 | -27.3
CC1CCCN(Cc2ccc(CNC(=O)NCc3ccon3)cc2)C1 (configuration not stated) | -18.6
O=C(CCc1nc2cccnc2[nH]1)Nc1ccc2c(c1)OCC(=O)N2 | 17.1
COc1ncc(CN2CCOC(C)(C(=O)N3CCOCC3)C2)cn1 (configuration not stated) | 41.2
COC(=O)CN1CCC(C(F)(F)F)CC1 | -8.9
Cn1ccnc1CNCC1CCCN1c1cccnn1 (configuration not stated) | -31.5
COCC1CN(C(=O)COc2ccccc2C)Cc2ncn(C)c21 (configuration not stated) | -9.42
O=C(CCO)N1CC[C@@H]2CN(C(=O)c3ccco3)CCO[C@@H]2C1 | 80
COC[C@@H]1CCC[C@]12CN(Cc1ccco1)CCO2 | 8.67
Cc1ccc(C(NC(=O)Cn2cc(C3CC3)nn2)C2CC2)cc1 (configuration not stated) | 8.08
CC(CCc1ccccc1F)C(=O)NS(C)(=O)=O (configuration not stated) | 12.9
COc1cc(N2CCOC(c3ccc(F)cc3)C2)ncn1 (configuration not stated) | 55.2
CCOCc1cnc2n1CCN(C(=O)c1ccoc1C)C2C (configuration not stated) | 48.4
N[C@H]1CN(C(=O)CCC(F)(F)F)C[C@@H]1c1ccccc1 | 36.5
O=C(C1CC1)N1C[C@H]2CCCN(S(=O)(=O)c3ccc4c(c3)CCC4)[C@H]2C1 | 58.8
CCOc1ccc(CN2CCCC(c3cc4ncccc4[nH]3)C2)cc1 (configuration not stated) | 81.5
CSCCc1c(-c2ccccc2)ncn1[C@H]1C[C@@H](C(=O)O)N(C)C1 | 19.5
CCc1nc(CN2CCCN(C(=O)Cc3cccs3)CC2)cs1 | 55.1
Cc1nc(-c2ccsc2)ccc1C(=O)NCCCN1CCOCC1 | 25.315
